Experimental findings from ChEMBL document CHEMBL1157539, “Thousands of chemical starting points for antimalarial lead identification” (Nature, 2010) are described below.

Type in all cases: functional
The subject of assay [1] is Plasmodium falciparum. In words: GSK_TCMDC: Inhibition of Plasmodium falciparum 3D7 in whole red blood cells, using parasite LDH activity as an index of growth. Test compounds present at 2uM.
Assay [2] deals with Plasmodium falciparum. In words: GSK_TCMDC: Inhibition of Plasmodium falciparum Dd2 in whole red blood cells, using parasite LDH activity as an index of growth. Test compounds present at 2uM.
Assay [3] deals with HepG2. In words: GSK_TCMDC: Percent inhibition of human HepG2 cell line. Test compounds present at 10uM.

For `COc1cc2nc(-c3ccccc3)nc(N3CCN(C(=O)c4ccco4)CC3)c2cc1OC`, the Inhibition (as a rule, the change of the read-out against control, counted positive when it falls) is 89% in assay [1], 87% in assay [2] and 0% in assay [3].

For `O=C(Nc1ccc(-c2ccccc2)cc1)Nc1cccc(Cn2nc(Cl)c(N3CCCNCC3)cc2=O)c1.O=C(O)C(F)(F)F`, the figures for the Inhibition in assay [1], in assay [2] and in assay [3] were 100%, 37% and 13%, respectively.

In the case of `Cc1noc(C)c1-c1ccc2c(Nc3ccccc3C(C)(C)C)c(C(=O)NCc3ccc(C(F)(F)F)cc3)cnc2c1.Cl`, the values for the Inhibition in assay [1], in assay [2] and in assay [3] were 99%, 50% and 30%, respectively.

As to `NS(=O)(=O)c1cccc(-c2ccc3c(O)ncnc3c2)c1`, the figures for the Inhibition in assay [1], in assay [2] and in assay [3] were 99%, 100% and 6%, respectively.

With `Cc1cc(C(=O)Nc2ccc3c(c2)CCN3C2CCN(Cc3ccc(F)cc3Cl)C2)no1` (stereo unspecified), the values for the Inhibition in assay [1], in assay [2] and in assay [3] were 95%, 96% and 7%, respectively.

As to `COc1ccc(-c2ccc(NC(=O)c3ccc(Cl)cc3)cc2)cc1CN1CCNCC1.O=C(O)C(F)(F)F`, the Inhibition was 99% in assay [1], 24% in assay [2] and 14% in assay [3].

On to `O=C(CN1CCC(NCc2cnc(-c3ccc(Cl)cc3)[nH]2)CC1)N1CCc2ccccc21`, for which the Inhibition in assay [1] came to 100%; in assay [2], 5%; in assay [3] it was 11%.

With `COc1ccc(NC(=O)N2CCc3ccc(OCCN(C(C)C)C(C)C)cc32)cc1C(F)(F)F.O=C(O)C(F)(F)F`, the Inhibition in assay [1] was found to be 90%; in assay [2] it was 6%; in assay [3] it was 0%.

For the compound `CC[C@H](C)CNC(=O)c1cncc(-c2cccc(CN3CCC(N4CCCC4)CC3)c2)c1.O=C(O)C(F)(F)F`, the figures for the Inhibition in assay [1], in assay [2] and in assay [3] were 97%, 5% and 0%, respectively.

As for `CNCCCNc1ccnc2cc(Cl)ccc12`, the Inhibition is recorded as 100% in assay [1], 25% in assay [2] and 11% in assay [3].

As to `Cc1ccc(F)c(CN2CCC(N3CC(c4ccccc4)(c4ccccc4)OC3=O)CC2)c1Cl`, the Inhibition in assay [1] stood at 95%; in assay [2], 89%; in assay [3], 11%.

In the case of `COc1ccc(S(=O)(=O)NCC2CCCN(CCCCCNC(=O)/C=C/c3ccc(Cl)c(Cl)c3)C2)cc1` (stereo unspecified), the values for the Inhibition in assay [1], in assay [2] and in assay [3] were 81%, 1% and 53%, respectively.

Consider `COc1ccc(-n2nc(C(=O)NCCC3=CCCCC3)c3ccccc3c2=O)cc1`, for which the Inhibition in assay [1] was found to be 94%; in assay [2], 59%; in assay [3], 0%.

As to `O=C(NCCCCN1CCC(c2ccc3c(c2OCC2COCO2)CCCC3)CC1)c1ccc(-c2ccc(C(F)(F)F)cc2)cc1` (stereo unspecified), the Inhibition is on record as 99% in assay [1], 45% in assay [2] and 91% in assay [3].

For the compound `Cc1cc(C(=O)Nc2ccc(-c3ccccc3)cc2)no1`, the Inhibition in assay [1] is on record as 90%; in assay [2], 94%; in assay [3] it was 6%.

Turning to `CCN(CCNS(C)(=O)=O)c1ccc(N)c(C)c1.O.O=S(=O)(O)O`, the Inhibition in assay [1] came out at 91%; in assay [2], 11%; in assay [3], 0%.

For `Cc1ccc(C2CC(=O)CC(c3ccccn3)C2[N+](=O)[O-])cc1` (stereo unspecified), the Inhibition in assay [1] is 97%; in assay [2], 2%; in assay [3], 5%.

As to `CC(C)(C)c1ccc(NC(=O)c2ccc(CN3CCCN(Cc4cccc(O)c4)CC3)cc2)cc1.O=C(O)C(F)(F)F`, the values for the Inhibition in assay [1], in assay [2] and in assay [3] were 100%, 62% and 54%, respectively.

As for `COc1ccc(C2CCN(CCCCNC(=O)c3ccc(NC(=O)c4ccc(Cl)cc4)cc3)C2)c(OC)c1` (stereo unspecified), the Inhibition in assay [1] came out at 84%; in assay [2], 0%; in assay [3], 18%.

As for `Cn1ncc2ccc(Nc3nccc(-c4ccc5c(c4)c(N)nn5C)n3)cc21`, the Inhibition in assay [1] is reported as 99%; in assay [2], 96%; in assay [3] it was 48%.

`O=C(/C=C/c1ccc(Cl)c(Cl)c1)NCCCCCN1CCC(NC(=S)Nc2ccc(Cl)c(Cl)c2)CC1`: the values for the Inhibition in assay [1], in assay [2] and in assay [3] were 99%, 65% and 29%, respectively.

As for `CC(C)(CNC(=O)C1CCN(CCOc2ccc(F)c(F)c2)CC1)c1nc(-c2ccc(Cl)c(O)c2)c(-c2ccncc2)[nH]1.Cl`, the Inhibition in assay [1] is recorded as 100%; in assay [2], 19%; in assay [3], 41%.

As to `CCNc1cc(C(=O)N[C@@H](Cc2ccccc2)[C@H](O)CNC(C)(C)CCCC(C)C)cc(N2CCCCS2(=O)=O)c1.O=CO`, the values for the Inhibition in assay [1], in assay [2] and in assay [3] were 98%, 98% and 5%, respectively.

Take `CN(C)C(=O)c1ccc(CN(Cc2ccc3c(c2)OCCO3)Cc2ccc3c(c2)OCO3)cc1`: the Inhibition in assay [1] is 89%; in assay [2] it was 95%; in assay [3], 0%.

In the case of `CCNc1cc(C)nc(Nc2ccc(NS(=O)(=O)c3ccccc3)cc2)n1`, the Inhibition in assay [1] came out at 100%; in assay [2] it was 54%; in assay [3], 41%.

With `COc1cc(NC(=O)N2CCOC(CCN3CCC4(CCc5ccccc54)CC3)(c3ccc(Cl)c(Cl)c3)C2)cc(OC)c1OC` (stereo unspecified), the Inhibition in assay [1] is 94%; in assay [2], 67%; in assay [3] it was 17%.

`CCCCN(Cc1cccc(C(F)(F)F)c1Cl)c1ccc(C(O)(C(F)(F)F)C(F)(F)F)cc1.O=C(O)C(F)(F)F`: the Inhibition in assay [1] stood at 91%; in assay [2] it was 55%; in assay [3], 10%.

In the case of `Br.COc1ccc(CCON2C(=N)N=C(N)NC2(C)C)cc1OC`, the Inhibition in assay [1] turned out to be 96%; in assay [2], 93%; in assay [3] it was 64%.

As for `CN(C)CCNCc1ccc(-c2ccc(-c3nc4ccccc4[nH]3)s2)cc1.O=C(O)C(F)(F)F`, the Inhibition turned out to be 100% in assay [1], 100% in assay [2] and 0% in assay [3].

`CCCC(C)N(Cc1ccc(C(C)(C)C)cc1)C(=O)c1ccc(OC)cc1` (stereo unspecified): the Inhibition in assay [1] is listed as 100%; in assay [2], 98%; in assay [3], 7%.

Regarding `COc1cc(OC)cc(C(=O)Nc2nc(-c3ccccn3)cs2)c1`, the Inhibition in assay [1] is reported as 97%; in assay [2], 72%; in assay [3], 47%.

`O=C(Cn1c(CCc2cccc(F)c2F)nc(=O)c2ccccc21)N(Cc1ccc(-c2ccc(C(F)(F)F)cc2)cc1)C1CCN(C2CCOCC2)CC1.O=C(O)C(O)C(O)C(=O)O`: the Inhibition in assay [1] was 100%; in assay [2], 76%; in assay [3], 97%.
